Compound activity from PubChem BioAssay.
TRHR agonist: qHTS for Small Molecule Agonists and Allosteric Enhancers of Human TRH Receptor: Primary Screen for Agonists; 360,000 tested, 0.18% active; Thyrotropin-releasing hormone receptor (Homo sapiens), P34981; TRHR cells, calcium flux fluo-8, FDSS agonist mode; activation, % at 2 µM; in the data active = activation above about 30%
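In this calcium-flux screen, cells bearing human TRHR are dye-loaded with fluo-8, baselined for 10 cycles, then exposed to library compounds; positive kinetic calcium responses during the agonist phase mark hits, with TRH as control.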
hERG WT inh: qHTS for Inhibitors of KCHN2 3.1: Wildtype qHTS; U2OS, BacMam KCNH2, thallium flux FluxOr; stronger effect = lower value; activity change, % at 1.84 µM; 340,000 tested, 0.37% active;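 active = maximum activity change below -70%; inconclusive = maximum activity change between -70% and -50%; inactive = maximum activity change above -50%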
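U2OS cells were transduced with wild-type KCNH2 virus (2.03 x 10^8 / mL) for 4 h at room temperature, then cultured overnight at 37 C. Thallium flux was read with FluxOr dye. Rate constants were normalized to DMSO controls.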
TRPML1 ag: qHTS for Agonists of the Human Mucolipin Transient Receptor Potential 1 (TRPML1) | Mucolipin-1 (Homo sapiens), Q9GZU1 | TRPML1-expressing cells, Ca2+ dye fluorescence, FDSS | activation, % (no concentration beside the values) | 410,000 tested, 0.12% active; in the data active = activation above about 50%; inconclusive = mostly about 30% to 49%
Target sequence (Q9GZU1 whole entry, looked up): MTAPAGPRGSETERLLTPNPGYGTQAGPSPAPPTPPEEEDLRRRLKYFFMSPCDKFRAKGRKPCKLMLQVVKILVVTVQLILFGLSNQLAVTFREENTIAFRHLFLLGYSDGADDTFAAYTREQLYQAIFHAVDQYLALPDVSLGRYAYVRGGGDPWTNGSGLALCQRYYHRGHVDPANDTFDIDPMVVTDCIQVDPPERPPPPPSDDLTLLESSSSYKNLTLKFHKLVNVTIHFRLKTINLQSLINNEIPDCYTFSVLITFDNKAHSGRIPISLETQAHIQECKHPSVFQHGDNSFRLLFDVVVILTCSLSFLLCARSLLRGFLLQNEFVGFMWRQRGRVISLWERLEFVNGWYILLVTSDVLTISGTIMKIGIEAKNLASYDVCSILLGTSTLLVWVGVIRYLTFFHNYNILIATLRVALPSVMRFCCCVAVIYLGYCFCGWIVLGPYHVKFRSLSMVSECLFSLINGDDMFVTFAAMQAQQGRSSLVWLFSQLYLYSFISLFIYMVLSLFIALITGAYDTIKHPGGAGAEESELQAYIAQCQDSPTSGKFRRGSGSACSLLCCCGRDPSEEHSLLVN
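Calcium fluorescence on an FDSS kinetic reader gave the read-out. Tet-induced TRPML1-DL cells were plated overnight, dye-loaded (Ca8 with quencher, 45-90 min, room temperature, dark), then read 110 s after compound addition, and again 110 s after 4uM final 54-4 (EC80).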
KCNH2 3.1 block: qHTS for Inhibitors of KCHN2 3.1: Mutant qHTS. U2OS KCNH2 3.1, thallium flux FluxOr; stronger effect = lower value. Potassium voltage-gated channel subfamily H member 2, brain isoform KCNH2 3.1 (human). 340,000 tested, 0.95% active. activity change, % (tested at about 1.8 µM);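 active = maximum activity change below -70%; inconclusive = maximum activity change from -70% to -50%; inactive = maximum activity change above -50%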;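 also: thallium influx rate constant from kinetic fluorescence after stimulation buffer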
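Measured as rate of thallium-driven FluxOr signal in transduced U2OS cells carrying the 3.1 channel, read kinetically for 2 min upon stimulation; values are rate constants scaled to DMSO control wells.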
TRPML1 inh: qHTS for Inhibitors of the Human Mucolipin Transient Receptor Potential 1 (TRPML1). 390,000 tested, 0.02% active. Mucolipin-1 (Homo sapiens), Q9GZU1. activity change, negative = inhibition, % (no concentration beside the values). TRPML1-inducible cells, Ca2+ dye fluorescence, FDSS; stronger effect = lower value; inhibition of EC80 agonist-evoked calcium signal; in the data active = activity change below about -50%; inconclusive = between about -30% and that limit;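 also: stimulus is agonist 54-4 at its EC80 concentration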
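Tet-induced TRPML1-DL cells loaded with Ca8 no-wash calcium dye were read kinetically on FDSS. Compound addition was followed by EC80 agonist 54-4 (4 uM final); inhibition was read over 110 s.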
TRHR PAM: qHTS for Small Molecule Agonists and Allosteric Enhancers of Human TRH Receptor: Primary Screen for Enhancers; Thyrotropin-releasing hormone receptor (Homo sapiens), P34981; TRHR cells, fluo-8 calcium fluorescence, EC20 TRH enhancement; enhancement, % at 2 µM; 360,000 tested, 0.66% active; in the data active = enhancement above about 30%
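Enhancer read-out: after compound pinning and an initial kinetic agonist-mode read, an EC20 of TRH (10 nM final) was injected and fluo-8 calcium signal (Ex 480/Em 530) followed at 1 s/cycle for 100 cycles in TRHR-expressing cells.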
A number is an active result; . = inactive; ? = inconclusive; / = no result shown. Shown are actives, neighbours in structure and some others; about 1.7% of the full set was active somewhere.

SMILES | TRHR agonist | hERG WT inh | TRPML1 ag | KCNH2 3.1 block | TRPML1 inh | TRHR PAM
Cc1cccc(N2CCN(CC(O)COCc3cccs3)CC2)c1C (centres undefined) | . | -80 | . | -98 | . | .
Cc1ccc(NC(=O)CCS(=O)(=O)c2ccc3nc(C)sc3c2)c(C)c1 | . | / | . | / | . | .
Cc1c(NC2=CC(=O)CC(C)(C)C2)ccc([N+](=O)[O-])c1C | . | . | . | -104 | . | .
CCOc1ccc(NC(=O)c2c(C)nn(-c3ccc(F)cc3)c2-n2cccc2)cc1 | . | / | . | / | . | .
Cc1cc2oc(C(=O)N(Cc3ccco3)Cc3ccccc3Cl)c(C)c2cc1C | . | / | . | / | . | 41
O=C(Cn1nc(C(=O)O)c2ccccc2c1=O)Nc1cc(Cl)ccc1-n1cncn1 | . | . | . | . | . | 37
Cc1cccc(C)c1OCCNC(=O)c1ccc2ccccc2n1 | . | . | . | -89 | . | .
CCOc1ccc(Nc2nc(N)c([N+](=O)[O-])c(N3CCN(CC)CC3)n2)cc1 | . | . | . | ? | . | .
O=C(NC1CCN(Cc2ccc(Cl)c(Cl)c2)CC1)c1ccccc1 | . | . | . | . | . | .
Cc1cc(Nc2ccc(Cl)cc2)nc(NCc2ccccc2)n1 | . | . | . | -78 | . | .
COc1cc(C(=O)NC2CC3CCCC(C2)N3Cc2ccccc2)cc(OC)c1OC (centres undefined) | . | . | . | . | . | .
CCN(Cc1cccs1)C(=O)CN1C(=O)NC2(CCCc3ccccc32)C1=O (centres undefined) | . | . | . | . | . | .
CCOc1ccc(CC(=O)NCCc2csc(-c3ccc(C(F)(F)F)cc3)n2)cc1 | . | / | . | / | . | .
C/C(=N\NC(=O)c1ccc(CN(C)S(=O)(=O)c2ccc(C)cc2)cc1)c1ccc(OC(F)F)cc1 | . | . | . | . | . | .
C=CCN=c1scc(-c2ccc(F)cc2)n1/N=C/c1ccccn1 | . | . | . | . | . | .
Cc1ccc2c(c1)N(CC(=O)Nc1ccccc1F)C(=O)C(C)O2 (centres undefined) | / | . | . | . | . | /
Cc1cccc(-c2nc(CN3CCN(Cc4cccc(F)c4)CC3)c(C)o2)c1 | . | . | . | . | . | 31
O=C(N/N=C/c1cc(Br)cc(Br)c1O)c1cccc(N2CCCC2=O)c1 | . | . | . | . | . | .
O=C(Nc1cnn(C23CC4CC(CC(C4)C2)C3)c1)c1cc(-c2ccccc2)on1 | . | . | . | -75 | . | .
O=[N+]([O-])c1cccnc1N1CCN(c2ccc(F)cc2)CC1 | . | . | . | . | . | 37
O=C(CN1C(=O)COc2ccc(S(=O)(=O)NC3CCCC3)cc21)NCc1ccc(Cl)cc1 | . | / | . | / | . | .
O=[N+]([O-])c1ccccc1N/N=C/c1c[nH]c2ccccc12 | . | . | . | . | . | .
COc1ccc(CCNC(=O)CSc2nc(O)c(CCC(C)C)c(=O)[nH]2)cc1OC | . | . | . | . | . | .
O=C(Nc1ccccc1)c1ccc(S(=O)(=O)N2CCCCC2)cc1 | . | . | . | . | . | .
COc1ccc(NC(=O)C(OC(=O)CNC(=O)c2ccccc2)c2ccccc2)cc1Cl (centres undefined) | . | / | / | / | / | .
SMILES | TRHR agonist | hERG WT inh | TRPML1 ag | KCNH2 3.1 block | TRPML1 inh | TRHR PAM
Cc1ccc(S(=O)(=O)N2CCN(C(=O)COC(=O)Cc3c(F)cccc3Cl)CC2)c(C)c1 | / | . | . | . | . | /
N#Cc1ccc(C23CC4(C2)[C@H](CN(P(=O)(c2ccccc2)c2ccccc2)[C@@H]4c2ccccc2)C3c2ccc(Cl)nc2)cc1 (some centres undefined) | . | . | . | . | . | .
COCCSc1ccccc1C(=O)N1CCOCC1 | . | . | . | -86 | . | .
O=C(CCN1C(=O)/C(=C/c2ccccc2F)SC1=S)Nc1cccnc1 | . | . | . | -107 | . | .
O=C(NCC1CCCO1)c1ccc(NC(=O)c2cc(F)c(F)cc2Cl)cc1 (centres undefined) | . | . | . | . | . | 33
Cc1nc(N)[nH]c(=O)c1CCCNc1ccc([N+](=O)[O-])cc1 | / | . | . | -119 | . | /
FC(F)(F)c1cccc(NC(=S)NNC(=S)Nc2cccc(C(F)(F)F)c2)c1 | . | / | / | / | / | .
CCOc1ccc(C(=O)N2CCN(CCc3ccccc3)CC2)cc1OCC | . | . | . | -90 | . | .
CCOc1ccc(CN2CCCC(CO)(Cc3ccc(F)cc3)C2)cc1 (centres undefined) | . | . | . | -97 | . | .
CC(C)(C)C(=O)/C=c1\s/c(=C\c2ccc(-c3ccc([N+](=O)[O-])cc3)o2)c(=O)n1CC(=O)NC(N)=O | 215 | . | ? | . | . | .
O=C(O)c1ccc(Nc2nc(-c3cccnc3)cs2)cc1 | . | . | . | . | . | .
CCC(NC(=O)c1ccc2nc(Cc3ccc(OC)cc3)oc2c1)c1ccncc1 (centres undefined) | . | . | . | -105 | . | .
O=C(OCc1ccccc1)C1CCCN1C(=O)c1cccs1 (centres undefined) | . | . | . | . | . | 39
CCCSc1nnc(Cc2cc(=O)[nH]c(=O)[nH]2)n1-c1cc(C)ccc1C | . | -89 | . | . | . | .
Cc1[nH]nc2c1C(c1cccs1)C1=C(CC(C)(C)CC1=O)N2 (centres undefined) | . | . | . | . | . | .
COc1ccc(CN2CCCC(C(=O)c3ccc(SC)cc3)C2)cc1Cn1cccn1 (centres undefined) | . | -96 | . | -82 | . | .
O=C(NC(=S)Nc1cccc2c(O)cccc12)c1ccco1 | . | . | . | . | . | .
Cc1cc([N+](=O)[O-])ccc1NC(=O)CN1CCN(Cc2ccccc2)CC1 | . | . | . | -81 | . | .
CC(C)c1ccc(NC(=O)C2CCN(C(=O)[C@@H]3Cc4ccccc4CN3)CC2)cc1 | . | . | . | -88 | . | .
C=CCN=c1scc(-c2ccc3c(c2)NC(=O)CO3)n1/N=C(\C)c1ccccn1 | . | . | . | -95 | . | .
O=C(c1ccccc1Cl)N1CCC(N2CCC(C(=O)N3CCCC3)CC2)CC1 | . | . | . | -87 | . | .
COc1cccc(NC(=O)CCC(=O)Nc2cccc(OC)c2)c1 | . | . | . | . | . | .
CCCOc1ccc(/C(CC)=N/NC(=O)C2(C)CC2(Br)Br)cc1 (centres undefined) | . | . | . | -77 | . | .
CN1CCN(c2ccc(NC(=O)COc3ccccc3)cc2Cl)CC1 | . | . | . | . | . | .
